Laboratory results: PubChem BioAssay AID1159580 (chemical genetic matrix, 2015)
Out of some 5,500 compounds screened, about 2,000 (36%) were called active. About 18% were inconclusive and are not listed. Some of the results follow. A number with no mark means an inactive call. Rule as the data show it: active = normalized growth mostly below about 0.91 (no sharp cut-off); inconclusive = no clear call, values can overlap the other calls; inactive = mostly above about 0.92.

Test: chemical genetic growth profiling, strain panel (AID 1159580);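 also: tested at 20 µM; growth read once vehicle control cultures reached saturation at 30 °C; 1 = growth at the plate median or of vehicle wells; lower values mean less growth of the strain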
Details: S. cerevisiae deletion strains, growth OD
[1] = locus YHR030C, strain SLT2, hits give low values

CCCS(=O)(=O)c1c(C)c(C)n(Cc2ccccc2)c1N
normalized growth (locus YAL013W, strain DEP1, hits give low values): 1.02
normalized growth (locus YBR229C, strain ROT2, hits give low values): 1.01
normalized growth (locus YDL101C, strain DUN1, hits give low values): 0.972
normalized growth (locus YDL134C, strain PPH21, hits give low values): 0.999
normalized growth (locus YDR150W, strain NUM1, hits give low values): 1
normalized growth (locus YEL061C, strain CIN8, hits give low values): 0.999
normalized growth (locus YGR078C, strain PAC10, hits give low values): 1
normalized growth [1]: 1.06
normalized growth (locus YHR087W, strain rtc3, hits give low values): 1
normalized growth (locus YJR043C, strain POL32, hits give low values): 0.997
normalized growth (locus YJR075W, strain HOC1, hits give low values): 0.99
normalized growth (locus YLR039C, strain RIC1, hits give low values): 1.05
normalized growth (locus YLR058C, strain SHM2 (second series), hits give low values): 1
normalized growth (locus YLR085C, strain ARP6, hits give low values): 1.27 [resistant] (active)
normalized growth (locus YLR262C, strain YPT6, hits give low values): 1.03
normalized growth (locus YML094W, strain GIM5, hits give low values): 1.04
normalized growth (locus YMR219W, strain ESC1, hits give low values): 1
normalized growth (locus YMR263W, strain SAP30, hits give low values): 0.999
normalized growth (locus YMR307W, strain GAS1, hits give low values): 1.14
normalized growth (locus YNL153C, strain GIM3, hits give low values): 1
normalized growth (locus YNL298W, strain CLA4 (second series), hits give low values): 1.02
normalized growth (locus YNL322C, strain KRE1, hits give low values): 0.999
normalized growth (locus YNR030W, strain Alg12, hits give low values): 1.02
normalized growth (locus YOL006C, strain TOP1, hits give low values): 1.2
normalized growth (locus YPL055C, strain LGE1, hits give low values): 1.06
normalized growth (locus YPL241C, strain CIN2, hits give low values): 1.1
normalized growth (locus YPR135W, strain CTF4, hits give low values): 1.15

CC1=C(/C=C/C(C)=C/C=C/C(C)=C/C=C/C=C(C)/C=C/C=C(C)/C=C/C(=O)[C@]2(C)C[C@@H](O)CC2(C)C)C(C)(C)C[C@H](O)C1
normalized growth (locus YAL021C, strain ccr4, hits give low values): 1.05
normalized growth (locus YAL026C, strain drs2, hits give low values): 1.06
normalized growth (locus YAL030W, strain snc1, hits give low values): 1.01
normalized growth (locus YBL061C, strain skt5, hits give low values): 1.03
normalized growth (locus YBR009C, strain hhf1, hits give low values): 0.996
normalized growth (locus YBR023C, strain chs3, hits give low values): 1.03
normalized growth (locus YBR171W, strain sec66, hits give low values): 1.03
normalized growth (locus YBR231C, strain swc5, hits give low values): 0.995
normalized growth (locus YBR279W, strain paf1, hits give low values): 1.05
normalized growth (locus YCL011C, strain gbp2, hits give low values): 1.01
normalized growth (locus YCL016C, strain dcc1, hits give low values): 1.02
normalized growth (locus YCL069W, strain vba3, hits give low values): 1.04
normalized growth (locus YCR088W, strain abp1, hits give low values): 1.02
normalized growth (locus YDL005C, strain med2, hits give low values): 1.03
normalized growth (locus YDL040C, strain nat1, hits give low values): 1.02
normalized growth (locus YDR001C, strain nth1, hits give low values): 1.02
normalized growth (locus YDR069C, strain doa4, hits give low values): 1.05
normalized growth (locus YDR137W, strain rgp1, hits give low values): 1.05
normalized growth (locus YDR159W, strain sac3, hits give low values): 0.98
normalized growth (locus YDR195W, strain ref2): 0.978
normalized growth (locus YDR297W, strain sur2, hits give low values): 1.02
normalized growth (locus YDR334W, strain swr1, hits give low values): 1.02
normalized growth (locus YDR335W, strain msn5, hits give low values): 1.03
normalized growth (locus YDR392W, strain spt3, hits give low values): 0.984
normalized growth (locus YEL003W, strain gim4, hits give low values): 0.997
normalized growth (locus YEL037C, strain rad23, hits give low values): 1.02
normalized growth (locus YEL061C, strain CIN8 (second series), hits give low values): 1.04
normalized growth (locus YER015W, strain faa2, hits give low values): 1.04
normalized growth (locus YER016W, strain bim1, hits give low values): 1.03
normalized growth (locus YER111C, strain swi4, hits give low values): 1.03
normalized growth (locus YER155C, strain BEM2 (second series), hits give low values): 1.03
normalized growth (locus YFR010W, strain ubp6, hits give low values): 1.02
normalized growth (locus YGL167C, strain pmr1, hits give low values): 1.03
normalized growth (locus YGL173C, strain kem1, hits give low values): 1
normalized growth (locus YGL227W, strain vid30, hits give low values): 1.02
normalized growth (locus YGL240W, strain doc1, hits give low values): 0.968
normalized growth (locus YGL253W, strain hxk2, hits give low values): 1.03
normalized growth (locus YHR013C, strain ard1, hits give low values): 1.03
normalized growth (locus YHR027C, strain rpn1, hits give low values): 1
normalized growth [1]: 0.991
normalized growth (locus YHR079C, strain IRE1, hits give low values): 0.987
normalized growth (locus YHR142W, strain chs7, hits give low values): 1.06
normalized growth (locus YJL092W, strain hpr5, hits give low values): 1.02
normalized growth (locus YJL095W, strain BCK1 (second series), hits give low values): 1.02
normalized growth (locus YJL095W, strain BCK1, hits give low values): 1.01
normalized growth (locus YJL115W, strain asf1, hits give low values): 1.02
normalized growth (locus YJL129C, strain trk1, hits give low values): 1.05
normalized growth (locus YJL154C, strain vps35, hits give low values): 1.01
normalized growth (locus YJL164C, strain tpk1, hits give low values): 1.02
normalized growth (locus YJL166W, strain qcr8, hits give low values): 1.04
normalized growth (locus YJR066W, strain TOR1, hits give low values): 0.942
normalized growth (locus YKL160W, strain elf1, hits give low values): 1.02
normalized growth (locus YKR026C, strain gcn3, hits give low values): 1.04
normalized growth (locus YKR091W, strain srl3, hits give low values): 1.01
normalized growth (locus YLL001W, strain dnm1, hits give low values): 1
normalized growth (locus YLL026W, hits give low values): 1.02
normalized growth (locus YLL041C, strain sdh2, hits give low values): 1.03
normalized growth (locus YLR027C, strain aat2, hits give low values): 1.02
normalized growth (locus YLR113W, strain HOG1, hits give low values): 0.991
normalized growth (locus YLR221C, strain rsa3, hits give low values): 1
normalized growth (locus YLR258W, strain gsy2, hits give low values): 1.02
normalized growth (locus YLR262C, strain YPT6 (second series), hits give low values): 1.02
normalized growth (locus YLR320W, strain mms22, hits give low values): 0.981
normalized growth (locus YLR342W, strain FKS1, hits give low values): 1.04
normalized growth (locus YLR357W, strain rsc2, hits give low values): 1.06
normalized growth (locus YLR370C, strain arc18, hits give low values): 1.02
normalized growth (locus YLR384C, strain iki3, hits give low values): 1.01
normalized growth (locus YML120C, strain ndi1, hits give low values): 0.986
normalized growth (locus YMR058W, strain fet3, hits give low values): 1.05
normalized growth (locus YMR125W, strain sto1, hits give low values): 1.02
normalized growth (locus YMR129W, hits give low values): 1.02
normalized growth (locus YMR205C, strain PFK2, hits give low values): 0.995
normalized growth (locus YMR231W, strain pep5, hits give low values): 1.04
normalized growth (locus YNL071W, strain lat1, hits give low values): 1.03
normalized growth (locus YNL183C, strain NPR1, hits give low values): 0.944
normalized growth (locus YNL209W, strain ssb2, hits give low values): 1.02
normalized growth (locus YNL248C, strain rpa49, hits give low values): 1.12 [resistant] (active)
normalized growth (locus YNL322C, strain KRE1 (second series), hits give low values): 1.03
normalized growth (locus YNR049C, strain mso1, hits give low values): 1.01
normalized growth (locus YOR001W, strain rrp6, hits give low values): 1.01
normalized growth (locus YOR070C, strain gyp1, hits give low values): 1.02
normalized growth (locus YOR080W, strain dia2, hits give low values): 1.03
normalized growth (locus YOR083W, strain WHI5, hits give low values): 0.993
normalized growth (locus YOR106W, strain vam3, hits give low values): 1.05
normalized growth (locus YOR231W, strain MKK1, hits give low values): 1.01
normalized growth (locus YOR265W, strain rbl2, hits give low values): 1.02
normalized growth (locus YOR270C, strain vph1, hits give low values): 1.16
normalized growth (locus YOR290C, strain snf2, hits give low values): 1.04
normalized growth (locus YPL051W, strain arl3, hits give low values): 1.06
normalized growth (locus YPL078C, strain atp4, hits give low values): 1.05
normalized growth (locus YPL106C, strain sse1, hits give low values): 1.05
normalized growth (locus YPL240C, strain hsp82, hits give low values): 1.01
normalized growth (locus YPL256C, strain CLN2, hits give low values): 0.995
